The whole screen tested about 410,000 compounds, of which about 480 (0.12%) were called active. No stated cut-off is given here; in the data, active means activation above about 50%; inconclusive means mostly about 30% to 49%; inactive means weaker than that. The list comes from a sample in which actives are over-represented; it also holds similar structures and randomly drawn compounds.
target: Mucolipin-1 (Homo sapiens) (UniProt Q9GZU1); assay: qHTS for Agonists of the Human Mucolipin Transient Receptor Potential 1 (TRPML1); details: TRPML1-expressing cells, Ca2+ dye fluorescence, FDSS; hits give high values; further: 0% is about no effect
Sequence (Q9GZU1 whole entry, looked up, the tested form may be a part): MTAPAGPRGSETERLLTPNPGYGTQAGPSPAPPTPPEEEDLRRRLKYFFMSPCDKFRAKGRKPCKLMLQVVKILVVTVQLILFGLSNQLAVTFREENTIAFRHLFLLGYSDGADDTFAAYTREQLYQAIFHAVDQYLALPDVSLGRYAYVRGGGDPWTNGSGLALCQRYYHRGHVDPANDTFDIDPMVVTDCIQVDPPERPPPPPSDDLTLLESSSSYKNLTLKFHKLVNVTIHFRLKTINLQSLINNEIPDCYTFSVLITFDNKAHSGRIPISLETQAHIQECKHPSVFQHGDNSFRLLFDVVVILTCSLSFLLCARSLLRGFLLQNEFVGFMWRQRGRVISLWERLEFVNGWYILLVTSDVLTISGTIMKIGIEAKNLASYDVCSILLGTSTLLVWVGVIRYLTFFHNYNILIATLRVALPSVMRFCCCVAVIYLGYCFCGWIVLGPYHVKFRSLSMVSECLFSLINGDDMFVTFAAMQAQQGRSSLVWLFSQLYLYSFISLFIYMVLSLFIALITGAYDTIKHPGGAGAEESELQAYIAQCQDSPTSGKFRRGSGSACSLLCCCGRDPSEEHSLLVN
Source text: Mutations of human Mucolipin transient receptor potential 1 (TRPML1) cause type IV mucolipidosis (ML4), a devastating neurodegenerative disease in young children. […] Currently, there is no treatment for ML4. […] Under physiological conditions, TRPMLs regulate membrane trafficking by transducing information about PI(3,5)P2 levels into changes in juxtaorganellar Ca2+, thereby triggering membrane fusion/fission events in the late endocytic pathways (endolysosomal trafficking). In addition, TRPML1 mediates release of Fe2+ from late endosomes and lysosomes, which is essential for cellular iron metabolism. Thus, impaired ion (Ca2+ and Fe2+) homeostasis underlies lysosomal dysfunction and ML4 phenotypes. In ML4 cells, the problem is twofold. First, defective Ca2+-dependent membrane trafficking due to TRPML1-deficiency causes accumulation of lipids and other bio-materials in the lysosome. The second strike comes from the lysosomal iron overload (due to impairment of TRPML1's Fe2+ conductivity), which converts the accumulated materials into the nondegradable (resistant to lysosomal degradation) lipofuscin (also called aging pigment) in the lysosome. Lipofuscin accumulation dramatically compromises the functions of lysosomes.
Niemann-Pick type C (NPC) disease is another lysosome storage disease (LSD) with severe neurodegeneration during the childhood. Currently, there is no cure for NPC. […] Thus, TRPML1 is likely to be an essential regulator of lysosome ion homeostasis. We specifically hypothesize that stimulating TRPML1's Fe2+/Ca2+ channel activity in the lysosome using synthetic agonists can alleviate neurodegeneration associated with ML4 or NPC.
To this end, a high throughput screen was developed in a miniaturized format to screen against the Molecular Libraries Small Molecule Repository (MLSMR) to find small molecules that act either as inhibitors or agonist against the TRPML1 channel.
NIH Chemical Genomics Center [NCGC]
NIH Molecular Libraries Probe Centers Network [MLPCN]
Assay Submitter (PI): Haoxing Xu, University of Michigan Ann Arbor
TRPML1-DL cells are dissociated from flasks, counted and, brought up to a density of 500,000 cells per mL of media containing a 1X Tet inducer. Using a Multidrop Combi, 3uL of this cell solution is dispensed to each well of a 1536 TC treated, black, clear bottom hi base plate for a final cell density of 1,500 cells per well. The assay plates are incubated overnight (approximately 16 hours) at 37 degrees C and 5% CO2. Using a Multidrop Combi, 2uL of ABD Ca8 no wash dye plus quencher is added to each well. The assay plates incubate at room temperature in the dark for 45-90 minutes. The assay plate is read on the FDSS using the following protocol: 10 second baseline read, 23nL of compounds and controls are added using 1536 pintool, agonist read for 110 seconds, 1 uL EC80 addition (4uM final 54-4 diluted in media), antagonist read for 110 seconds.

Structure (SMILES)	activation
CN(C(=N)N)c1ccc(/C=C2\C=Cc3ccccc32)cc1	-0.285% (inactive)
Nc1ccc(/C=C/c2ccnc3ccccc23)c([N+](=O)[O-])c1	17.6% (inactive)
COc1ccc(NC(=O)C2CCCN(S(=O)(=O)c3cccc4nonc34)C2)cc1Cl (configuration not stated)	0.791% (inactive)
COc1ccc(-c2ccc(C3C4C=CCCC4(C)C(=O)N3Cc3ccccc3)c(F)c2)cc1OC (configuration not stated)	0.474% (inactive)
COc1ccc(NC(=O)c2sc3nc(C)nc(N4CCN(c5ccccn5)CC4)c3c2C)c(OC)c1	105% (active)
Nc1c(C(=O)c2cccs2)sc2nsc(SCCN3CCCCC3)c12	56.3% (active)
CCC(C(=O)Nc1cccc(Cl)c1C)n1nc(-c2ccc(C)cc2)ccc1=O (configuration not stated)	3.09% (inactive)
COc1ccc(Cc2nc3ccc(C(=O)NCc4ccccc4Cl)cc3o2)cc1	0.91% (inactive)
c1ccc(Cn2nnc3c(N4CCCCC4)ncnc32)cc1	-0.998% (inactive)
CC(C)(C)n1ncc2c(=O)n(Cc3ccc(C(=O)c4ccccc4)cc3)cnc21	2.07% (inactive)
Nc1ccccc1N	-0.412% (inactive)
Cc1c(CCO)sc[n+]1CC(=O)c1ccc2ccccc2c1	-0.38% (inactive)
COc1ccc(C2/C=C\CN(C(=O)c3ccc(C)cc3)C(Cc3ccccc3)C(=O)N2Cc2ccc(F)cc2)cc1 (configuration not stated)	0.118% (inactive)
NC(=O)c1ccc(NC(=O)COC(=O)C(Cc2ccccc2)NC(=O)c2ccccc2)cc1 (configuration not stated)	4.33% (inactive)
COc1ccccc1N1CCN(c2ncnc3onc(-c4ccc(F)cc4)c23)CC1	0.772% (inactive)
COc1cccc(-c2nnc3n(CCc4ccccc4)c(=O)c4ccccc4n23)c1O	1.15% (inactive)
COCC(C)NS(=O)(=O)c1ccc(N2CCCCS2(=O)=O)cc1 (configuration not stated)	-0.459% (inactive)
CCN1CCN(c2ccc(/C=C/c3ccnc4ccccc34)cc2)CC1	5.01% (inactive)
CN(C)c1ccc(/C=C2\C=Cc3ccccc32)cc1Br	0.0951% (inactive)
CCCN(CCC)c1nc2c(C)cccn2c(=O)c1/C=C1/SC(=S)N(Cc2ccco2)C1=O	17.6% (inactive)
Cc1ccc(CNC(=O)c2ccccc2CCc2ccccc2)cc1	0.628% (inactive)
CN(C)c1ccc(/C=C/C=C/c2ccnc3ccccc23)cc1	52.7% (active)

Structure (SMILES)	activation
CCCS(=O)(=O)Nc1cccc(-c2cn3ccsc3n2)c1	-0.225% (inactive)
CCOc1ccccc1NC(=O)Cn1nnc(C(=O)Nc2ccc(C)c(C)c2)c1N	1.55% (inactive)
CN(C)c1ccc(/C=C/c2sc3ccccc3[n+]2C)cc1	-0.317% (inactive)
Cc1nn(C)cc1N1C(=O)c2cccc3c(N)ccc(c23)C1=O	66.8% (active)
O=C1CCC[C@@H]2C[C@@]3(C[C@@H]4CCN1[C@H]24)Nc1ccccc1NC3=NCc1ccccc1	0.0295% (inactive)
COc1ccc(CN(Cc2ccccc2)C(=O)c2ccc(O)cc2)cc1COc1ccc(NC(C)=O)cc1	1.13% (inactive)
COc1ccc(CCNc2nc(-c3ccc(Cl)cc3)cc(C(F)(F)F)n2)cc1OC	-0.222% (inactive)
CCOc1ccc2oc(=O)cc(CN3CCN(C(=O)c4ccc(F)cc4)CC3)c2c1	0.651% (inactive)
Cc1ccccc1NC(=O)Cn1c(=O)n(CC2CCC(C(=O)NCCc3ccccc3)CC2)c(=O)c2ccccc21 (configuration not stated)	0.124% (inactive)
Cc1ccc(C=O)cc1Cl	-0.475% (inactive)
CCN(CC)c1ccc(C2C(C(N)=O)=C(C)Nc3nc(SCc4ccccc4)nn32)cc1 (configuration not stated)	-0.404% (inactive)
COc1cccc(C(=O)Nc2ccc(-c3cc(C(F)(F)F)nn3-c3ccccc3)cc2)c1	3.44% (inactive)
C(=Nc1ccc(/C=C/c2ccnc3ccccc23)cc1)c1cc2c3c(c1)CCCN3CCC2	1.62% (inactive)
CC(C)(C)c1ccc(C(=O)C[N+]2(C)CCCc3ccccc32)cc1 (configuration not stated)	-0.62% (inactive)
Cc1ccc(CCNC(=O)Cn2c(-c3cccs3)cc3cc(F)ccc32)cc1	-0.443% (inactive)
CN(C)C1=C2C=CC=CC2/C(=C2/C=Cc3ccccc32)C=C1 (configuration not stated)	-0.475% (inactive)
C[N+]1(CC(=O)c2cccs2)CCOCC1	-0.317% (inactive)
CC(C)(C(=O)NO)c1ccccc1	-0.108% (inactive)
N#Cc1ccc[n+](CC(=O)c2ccc(F)cc2)c1	1.03% (inactive)
COc1ccc(CNc2nc(-c3ccc(Cl)cc3)nn2S(=O)(=O)c2ccc(C)cc2)cc1	3.68% (inactive)
CCCOc1ccc(C2c3c(-c4ccccc4O)n[nH]c3C(=O)N2Cc2cccnc2)cc1 (configuration not stated)	1.02% (inactive)
Cc1ccc(Cl)cc1N(C)C(=O)C1CCCN(c2ncnc3onc(-c4ccc(F)cc4)c23)C1 (configuration not stated)	0.938% (inactive)

Structure (SMILES)	activation
CC(C)(C)c1ccc(C(=O)C[n+]2cccc3cc(Cl)ccc32)cc1	0.444% (inactive)
COc1cc(OC)c(NC(=O)Cc2ccc(-n3c(C)nc4cccnc43)cc2)cc1Cl	2.46% (inactive)
O=C(NC1CC(=O)N(c2ccc(F)cc2)C1)c1cccs1 (configuration not stated)	-0.226% (inactive)
CCN(CC)c1ccc(/C=C/c2c(C)cnc3ccc(C)cc23)cc1	11.4% (inactive)
CC1=C(c2ccc(F)cc2)S(=O)(=O)N=C1N1CCC(C(=O)NCCc2ccccc2C)CC1	2.54% (inactive)
CCOC1=C2[C@H]([C@H]3C(=O)N(c4ccccc4)C(=O)[C@H]3C1)[C@@H](c1ccccc1)N(S(=O)(=O)c1ccc(C)cc1)[C@H]2c1ccccc1	-0.217% (inactive)
CN(CC(=O)Nc1ccc(C(N)=O)cc1)S(=O)(=O)c1ccc2c(c1)OCCO2	0.311% (inactive)
Cc1nc(N2CCN(c3ccccn3)CC2)c2c(C)c(C(=O)Nc3ccc(F)c(Cl)c3)sc2n1	-0.23% (inactive)
ClC/C=C/C[n+]1ccccc1Cl	0.254% (inactive)
CCC(=O)Nc1ccc(C)cc1-c1nc2ccccc2n(Cc2ccccc2)c1=O	0.405% (inactive)
O=C(Nc1cccc2cccnc12)C(F)(F)F	1.01% (inactive)
CCOc1ccc(NC(=O)c2cnn(-c3ccccc3)c2-n2cccc2)cc1	-0.36% (inactive)
CCN(CC)/[N+]([O-])=N/OCOC(=O)Cc1c(C)n(C(=O)c2ccc(Cl)cc2)c2ccc(OC)cc12	1.25% (inactive)
COc1cc2nc(C#Cc3nc4cc(OC)c(OC)cc4[nH]3)[nH]c2cc1OC	-0.266% (inactive)
COc1cc2nc(N3CCCN(C)CC3)nc(NC3CC3)c2cc1OC	-0.539% (inactive)
COc1ccc(OC)c(NC(=O)CSC2=Nc3ccccc3C3=NC(CC(=O)NCc4ccc(F)cc4)C(=O)N23)c1 (configuration not stated)	2.38% (inactive)
Cc1ccc(CNC(=O)c2cccc3c2C(=O)c2ccc(N4CCC(C)CC4)cc2S3(=O)=O)cc1	66.9% (active)
C/C=C/NNC(=O)Cc1ccc(OC)cc1	-0.93% (inactive)
CN(CCC#N)c1ccc(C=O)cc1	-0.222% (inactive)
CCn1c2ccccc2c2cc(CN3CCN(Cc4cccc(Cl)c4)CC3)ccc21	1.83% (inactive)
CN(CC(=O)Nc1ccc(F)cc1)CC(=O)N1CCCCC1	-0.517% (inactive)
Cc1cccc(N2CCN(C(c3ccc(N(C)C)cc3)c3nnnn3C(C)(C)C)CC2)c1C (configuration not stated)	-0.374% (inactive)

Structure (SMILES)	activation
CCOc1ccc(/C=C(\C#N)c2nc3ccccc3c(=O)[nH]2)cc1OC	1.09% (inactive)
CC(OC(=O)Cc1ccc(F)cc1)C(=O)N1CCc2ccccc21 (configuration not stated)	1.15% (inactive)
Oc1ccc(Cl)cc1C1C=C(c2ccc3c(c2)OCO3)NC(c2c(F)cccc2Cl)N1 (configuration not stated)	0.805% (inactive)
Cc1cccc(-n2ncc(C(=O)N3CCc4ccccc4C3)c2C2CCN(C(=O)OC(C)(C)C)CC2)c1	0.364% (inactive)
CN1C(=O)c2cccc3c(N)ccc(c23)C1=O	85.5% (active)
O=C(/C=C(O)/C=C/c1ccc(O)cc1)/C=C/c1ccc(O)cc1	80.8% (active)
CC(C)(C)OC(=O)N(Cc1ccco1)S(=O)(=O)c1ccccc1Br	0.62% (inactive)
C(=Nc1ccc(/C=C/c2ccnc3ccccc23)cc1)Nc1ccc(/C=C/c2ccnc3ccccc23)cc1	8.34% (inactive)
CN(C)c1ccc(/C=c2\[nH]c(=O)/c(=C/c3ccc(N(C)C)cc3)[nH]c2=O)cc1	0.206% (inactive)
O=C(COC(=O)c1ccccc1OCCOc1ccccc1)Nc1cccc(Br)c1	-1.41% (inactive)
CCOC(=O)CC1C(=O)NCCN1c1nc2c(C)cccn2c(=O)c1/C=C1\SC(=S)N(C(C)CC)C1=O (configuration not stated)	71% (active)
CCC(=O)N1CCc2cc(Br)cc(S(=O)(=O)CCC(=O)NCCc3ccc(OC)c(OC)c3)c21	-0.301% (inactive)
CC(=O)c1ccc[n+](C(C)CCC(C)[n+]2cccc(C(C)=O)c2)c1 (configuration not stated)	-0.159% (inactive)
COc1ccc(/C=C(/NC(=O)c2ccc(C)cc2)c2nc3ccccc3[nH]2)cc1OC	50.1% (active)
Cc1ccc(-c2nc(=N)sn2Cc2ccccc2)cc1	0.856% (inactive)
Cc1csc[n+]1CCC1CCCCC1	0.413% (inactive)
O=C(C[n+]1ccncc1)c1ccc2c(c1)CCCC2	-0.708% (inactive)
COC(=O)C(CC(C)C)NS(=O)(=O)c1cc(Br)ccc1Br (configuration not stated)	1.9% (inactive)
C=CCCN(C(Cc1ccccc1)C(=O)OC)S(=O)(=O)c1cc(Br)ccc1Br (configuration not stated)	2.52% (inactive)
OC(CBr)C[n+]1cccc2cc(Br)ccc21 (configuration not stated)	1.14% (inactive)
Nc1nc(N)c(N=O)c(N)n1	-0.147% (inactive)
